Measured values reported in PubChem BioAssay (NCATS).
Where “and” joins values, the source holds several entries; their conditions need not be identical. Equal entries are not always repeated. Inconclusive results are not listed. Entries that show only a call come without a potency. Unmarked numbers belong to inactive results. Calls of active or inactive are those of the source. Calls follow the shape of the dose curve; as a rule, active = well fitted curve in the direction sought with a large enough effect; inconclusive = small, poorly fitted or top-dose-only effect, or another doubt; inactive = no such curve, though single readings can be large; an effect the other way counts as inactive or inconclusive.

Experiments:
[1] = Quantitative highthroughput screen to assess conditional lethalithy of NOMO1 cells grown in RPMI1640 with untreated serum (RPMI+s) (AID 1963876); also: nearly all actives have a fitted effect of over 35% in size
Method in brief: (§1)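 Each medium arm—HPLM with 10% dialyzed FBS, or RPMI1640 with 5 mM glucose and 10% untreated or dialyzed FBS—was screened against an 11-point, 3-fold compound titration for 48 h at 37 °C, with CellTiter-Glo luminescence as endpoint.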

[2] = Quantitative highthroughput screen to assess conditional lethalithy of NOMO1 cells grown in RPMI1640 with dialyzed fetal bovine serum (RPMI+ds) (AID 1963877); also: nearly all actives have a fitted effect of over 30% in size; as to viability: series mostly up to about 46 µM
Method in brief: as §1

[3] = Quantitative highthroughput screen to assess conditional lethalithy of NOMO1 cells grown in Human Plasma-Like Medium with dialyzed fetal bovine serum (HPLM+ds) (AID 1963878); also: nearly all actives have a fitted effect of over 35% in size
Method in brief: as §1

[4] = Quantitative highthroughput screen to assess conditional lethalithy of P12 Ichikawa cells grown in Human Plasma-Like Medium with dialyzed fetal bovine serum (HPLM+ds) (AID 1963879); settings: Potency: viability; also: nearly all actives have a fitted effect of over 35% in size; as to viability: series mostly up to about 46 µM
Method in brief: as §1

[5] = Quantitative highthroughput screen to assess conditional lethalithy of P12 Ichikawa cells grown in RPMI1640 with dialyzed fetal bovine serum (RPMI+ds) (AID 1963880); settings: Potency: P12-Ichikawa viability; also: nearly all actives have a fitted effect of over 35% in size
Method in brief: as §1

[6] = Quantitative highthroughput screen to assess conditional lethalithy of P12 Ichikawa cells grown in RPMI1640 with untreated serum (RPMI+s) (AID 1963881); settings: Potency: viability; also: nearly all actives have a fitted effect of over 35% in size; as to viability: series mostly up to about 46 µM
Method in brief: as §1

[7] = Quantitative highthroughput screen to assess conditional lethalithy of SEM cells grown in Human Plasma-Like Medium with dialyzed fetal bovine serum (HPLM+ds) (AID 1963882); also: nearly all actives have a fitted effect of over 35% in size; as to viability: series mostly up to about 46 µM
Method in brief: as §1

[8] = Quantitative highthroughput screen to assess conditional lethalithy of SEM cells grown in RPMI1640 with unreated serum (RPMI+s) (AID 1963883); also: nearly all actives have a fitted effect of over 35% in size
Method in brief: as §1

[9] = Quantitative highthroughput screen to assess conditional lethalithy of SEM cells grown in RPMI1640 with dialyzed fetal bovine serum (RPMI+ds) (AID 1963884); also: nearly all actives have a fitted effect of over 35% in size; as to viability: series mostly up to about 46 µM
Method in brief: as §1

[10] = Cellular viability qHTS for adrenocortical cancer (ACC) cell line SW-13 (AID 1963989); settings: SW-13 ACC cells viability, CellTiter-Glo, 48 h; activity (max response): stronger effect = lower value; also: nearly all actives have a fitted effect of over 65% in size;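 as to activity (max response): cells grown in serum-free medium with ITS supplement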
Method in brief: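 48 h treatment, SW-13 in ITS/DMEM serum-free; doses up to 46 uM; readout CellTiter-Glo luminescence; curve fit four-parameter logistic.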

[11] = Cellular viability qHTS for adrenocortical cancer (ACC) cell line NCI-H295R (AID 1963990); also: nearly all actives have a fitted effect of over 60% in size
Method in brief: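 Compound titrations (up to 46 uM final) are applied to NCI-H295R cultures for 48 h at 37C. Viable cell number is estimated by CellTiter-Glo signal, normalised to DMSO and doxorubicin controls.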
Potency is read from the fitted curve at half-maximal effect.

Compound	Potency [1]	Potency [2]	Potency [3]	Potency [4]	Potency [5]	Potency [6]	Potency [7]	Potency [8]	Potency [9]	Potency [10]	Potency [11]	activity (max response) [10]
CC(C)c1ccc(Cn2ccc3c4c(N)nc(NC5CC5)nc4ccc32)cc1	10.5 µM (active)	5.9 µM (active)	1.05 µM (active)	3.72 µM (active)	2.64 µM (active)	4.69 µM (active)	1.66 µM (active)	3.72 µM (active)	3.72 µM (active)	0.398 µM (active)	1.12 µM (active)	
COc1cc(F)c(C(C)C)cc1-c1ccc(C(F)(F)F)cc1CN1C(=O)O[C@H](c2cc(C(F)(F)F)cc(C(F)(F)F)c2)[C@@H]1C	inactive	inactive	inactive	inactive	inactive	inactive	inactive	inactive	inactive		inactive	-14.8%
Cc1ccccc1C(C(=O)NC1CCCCC1)N(C(=O)Cn1ccnc1C)c1cccc(F)c1 (stereo not given)	inactive	inactive	inactive	inactive	inactive	inactive	inactive	inactive	inactive			-14.8%
C[C@H](NCc1ccc2c(c1)nc(NC(=O)c1ccc(-c3cn[nH]c3)s1)n2CCc1ccccc1)C(C)(C)C	9.35 µM (active)	6.62 µM (active)	5.9 µM (active)	11.8 µM (active)	11.8 µM (active)	9.35 µM (active)	0.469 µM (active)	0.526 µM (active)	0.0743 µM (active)			
CN1[C@H]2CC[C@H]1CC(OC(=O)c1c[nH]c3ccccc13)C2 (stereo not given in full)	inactive	inactive	inactive	inactive	inactive	inactive	inactive	inactive	inactive			
O=C1CCc2cc(OCCCCc3nnnn3C3CCCCC3)ccc2N1	inactive	inactive	inactive	inactive	inactive	inactive	inactive	inactive	inactive		inactive	
O=c1c(O)c(-c2cc(O)c(O)c(O)c2)oc2cc(O)cc(O)c12	inactive	inactive	inactive	inactive	inactive	inactive	inactive	inactive	inactive			-0.163%
Oc1ccc(C2CNCCc3c2cc(O)c(O)c3Cl)cc1 (stereo not given)	inactive	inactive	inactive	inactive	inactive	inactive	inactive	inactive	inactive		inactive	2.44% and 14.8%
O=C1NCCc2[nH]c(-c3ccncc3)cc21	18.7 µM (active)	20.9 µM (active)	18.7 µM (active)	16.6 µM (active)	14.8 µM (active)	14.8 µM (active)	13.2 µM (active)	13.2 µM (active)	14.8 µM (active)		7.08 µM (active)	
O=C(Nc1ccc(F)c(C(F)(F)F)c1)Nc1nnc(-c2ccncc2)s1	inactive	inactive	inactive	inactive	inactive	inactive	inactive	inactive	inactive		inactive	4.96%
C=C1c2cccc(O)c2C(O)=C2C(=O)[C@@]3(O)C(O)=C(C(N)=O)C(=O)[C@@H](N(C)C)[C@@H]3[C@@H](O)[C@H]12	inactive	inactive	inactive	inactive	inactive	inactive	inactive	inactive	inactive		inactive	-8.37%
COc1cccc2c1C(=O)c1c(O)c3c(c(O)c1C2=O)C[C@@](O)(C(=O)CO)C[C@@H]3O[C@H]1C[C@H](N)[C@@H](O)[C@H](C)O1	2.96 µM (active)	2.96 µM (active)	3.32 µM (active)	2.96 µM (active)	2.96 µM (active)	2.96 µM (active)	2.64 µM (active)	1.48 µM (active)	2.64 µM (active)	1.12 µM (active)	8.91 µM (active)	
CCOC(=O)C1=C[C@@H](OC(CC)CC)[C@H](NC(C)=O)[C@@H](N)C1	inactive	inactive	inactive	inactive	inactive	inactive		inactive	inactive		inactive	7.32%
Cc1coc2c1C(=O)C(=O)c1c-2ccc2c(C)cccc12	inactive	inactive	inactive	inactive	inactive	inactive	inactive		inactive			
CC(=O)Nc1cccc(-n2c(=O)n(C3CC3)c(=O)c3c(Nc4ccc(I)cc4F)n(C)c(=O)c(C)c32)c1	0.332 µM (active)	0.209 µM (active)	0.235 µM (active)	2.64 µM (active)	4.69 µM (active)	3.72 µM (active)	2.35 µM (active)	1.48 µM (active)	1.87 µM (active)		inactive	
Cc1ccc(NC(=O)c2cccc(N(C)C)c2)cc1NC(=O)c1ccc(O)cc1	inactive	inactive	inactive	inactive	inactive	inactive	inactive	inactive	inactive		inactive	
NS(=O)(=O)c1ccc(NC2=CC(=O)c3ccccc3C2=O)cc1	inactive	inactive	inactive	inactive	inactive	inactive					3.98 µM (active)	-24.7%
